MEKK2mut PB1 HTS: signal of MEK5 binding to mutant human MEKK2 PB1 domain; percent response, % at 10 µM; AID 1530; 290,000 compounds, 0.35% hits; bead flow cytometry, Alexa488-MEK5 binding to MEKK2 mutant; in the data active means percent response above about 24%, passing the limit was not always enough
GRK2 aptamer HTS: human GRK2 inhibition via aptamer displacement. bead flow cytometry, FAM-aptamer displacement from GRK2. P25098. inhibition of aptamer binding, % at 10 µM. 330,000 compounds, 0.59% hits;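 active means inhibition of aptamer binding above 40%, roughly 3 SD of noise, on plates passing a quality check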;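 further: median bead fluorescence of bound FAM aptamer so fluorescent compounds give negative values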
MEKK3 PB1 HTS: MEKK3-MEK5 PB1 interaction, increase or decrease; Q99759; bead-based flow cytometry, Alexa488-MEK5 binding to MEKK3; actives lie on both sides; 0 = blocked by unlabeled MEK5, 100 = vehicle; binding response (% of control), % at 10 µM; 290,000 compounds, 1.4% hits; AID 1529;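 active means binding response more than 3 SD above or below the average of its plate-row segment, actives on both sides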;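 further: Alexa488 bead fluorescence after subtracting the streptavidin-only scavenger bead signal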
Target sequence (Q99759 whole entry, looked up): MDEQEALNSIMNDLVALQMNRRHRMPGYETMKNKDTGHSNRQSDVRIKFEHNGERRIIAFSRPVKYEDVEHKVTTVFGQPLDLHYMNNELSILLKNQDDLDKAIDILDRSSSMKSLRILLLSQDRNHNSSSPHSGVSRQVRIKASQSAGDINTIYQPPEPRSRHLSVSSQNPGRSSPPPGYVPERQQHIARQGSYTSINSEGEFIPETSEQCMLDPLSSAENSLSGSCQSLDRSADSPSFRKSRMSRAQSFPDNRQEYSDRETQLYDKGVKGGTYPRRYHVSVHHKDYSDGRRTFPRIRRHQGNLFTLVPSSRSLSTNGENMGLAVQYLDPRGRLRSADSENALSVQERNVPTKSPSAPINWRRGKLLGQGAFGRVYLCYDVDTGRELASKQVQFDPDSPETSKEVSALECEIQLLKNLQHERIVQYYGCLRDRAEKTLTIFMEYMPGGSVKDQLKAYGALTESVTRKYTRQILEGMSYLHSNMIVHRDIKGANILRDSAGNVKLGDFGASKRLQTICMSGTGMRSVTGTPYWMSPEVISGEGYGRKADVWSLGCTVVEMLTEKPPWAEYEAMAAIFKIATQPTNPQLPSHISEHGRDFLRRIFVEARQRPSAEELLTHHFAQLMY
MEKK2wt PB1 HTS: raises or lowers MEK5 binding to wildtype human MEKK2 PB1 domain | Q9Y2U5 | bead flow cytometry, Alexa488-MEK5 binding to MEKK2 WT; actives lie on both sides | binding response (% of control), % at 10 µM | 290,000 compounds, 1.1% hits | AID 1531; in the data active means binding response below about 67% or above about 130%
MEKK2wt confirm: raises or lowers MEK5 binding to wildtype human MEKK2, retest; bead flow cytometry, Alexa488-MEK5 binding to MEKK2 WT; actives lie on both sides; binding response (% of control), % at 10 µM; 5,900 compounds, 2.4% hits; shares compounds with MEKK3 PB1 HTS; in the data active means binding response below about 16% or above about 210%; inactive means in between
MEKK2mut-MEK5: signal of MEK5 binding to mutant human MEKK2, retest | shares compounds with MEKK3 PB1 HTS | bead flow cytometry, Alexa488-MEK5 binding to MEKK2 mutant | percent response, % at 10 µM | 5,900 compounds, 2% hits; in the data active means percent response mostly above about 71%, no sharp cut-off; inactive means mostly below about 38%;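 further: higher means compound restores mutant binding toward wildtype level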
MEKK3-MEK5 inh: MEKK3-MEK5 PB1 inhibition, single concentration confirmation; shares compounds with MEKK3 PB1 HTS; bead flow cytometry, Alexa488-MEK5 binding to MEKK3; hits give low values; binding response (% of control), % at 10 µM; 5,900 compounds, 1.8% hits; AID 1894;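 active means binding response below 72% of control, or above a set upper limit, though filed actives all read lower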
Hits are given with their value; – = inactive; · = no result given; ! = not active in a repeat; [ ] = remark or other dose. Hits are enriched below; roughly 2.5% of the tested compounds scored in any of these assays.

SMILES | MEKK2mut PB1 HTS | GRK2 aptamer HTS | MEKK3 PB1 HTS | MEKK2wt PB1 HTS | MEKK2wt confirm | MEKK2mut-MEK5 | MEKK3-MEK5 inh
CN1C(=O)N(C)C(=O)C2(Cc3cc([N+](=O)[O-])ccc3N3CCN(C(=O)c4ccccc4)CC32)C1=O (stereo not drawn) | – | – | – | – | · | · | ·
CCC(Oc1cc(Cl)ccc1Cl)C(=O)N1CCC2(CC1)OCCO2 (stereo not drawn) | – | – | – | – | · | · | ·
CC(=O)N1N=C2C3CCN(CC3)C2C1c1ccccc1 (stereo not drawn) | – | – | 1.0[inhibitor] | -2.0[inhibitor] | – | – | –
CC(C)(C)n1cc(C(=O)c2ccc3ccccc3c2O)cn1 | – | – | 129 | – | – | – | –
Cc1ccc(NP(=O)(Oc2ccccc2F)Oc2ccccc2F)cc1 | – | – | – | – | · | · | ·
CC1CCCC(C2(O)C(=O)Nc3ccccc32)C1=O (stereo not drawn) | – | – | – | – | · | · | ·
CCCCC(=O)C1C(=O)NC(=O)NC1=O | – | – | – | – | · | · | ·
CC1(c2ccccc2)NCCN2C(=O)CSC21 (stereo not drawn) | – | – | – | – | · | · | ·
NCCc1c[nH]c2ccc(F)cc12 | – | – | – | – | · | · | ·
Fc1ccc(C(OCCN2CCCC2)c2ccc(F)cc2)cc1 | – | – | – | – | · | · | ·
Cc1cc(/C=C2\C(=O)NC(=S)N(C)C2=O)c(C)n1C1CCCCC1 | – | – | – | – | · | · | ·
CS(=O)(=O)Nc1ccc(Cc2noc(-c3ccc4[nH]cc(CCN)c4c3)n2)cc1 | – | – | – | 156! | – | – | –
COc1ccc(/C=C/C(=O)c2c(O)n(CCC3=CCCCC3)c(=O)[nH]c2=O)cc1OC | – | – | – | – | · | · | ·
CCC(N)Cc1c[nH]c2ccccc12 (stereo not drawn) | – | · | 64[inhibitor] | – | – | – | –
c1ccc(CCCN2CCN(CCOC(c3ccccc3)c3ccccc3)CC2)cc1 | – | – | – | 162 | – | – | –
CC1(C)CN=C(Nc2ccc(F)c(Cl)c2)S1 | – | – | – | – | · | · | ·
O=C1CN=C(c2ccccc2)c2cc(Br)ccc2N1Cc1cc(=O)n2ccccc2n1 | – | – | – | – | · | · | ·
CC1(C)C2SCC(=O)N2CCN1CC(=O)NN (stereo not drawn) | – | – | 128 | – | – | – | –
O/N=C1\CCC2CN(C3CCCCC3)CC2C1 (stereo not drawn) | – | – | – | – | · | · | ·
O=c1c2ccccc2nc(/C=C/c2ccc(O)c(O)c2)n1-c1ccccc1 | – | – | – | – | · | · | ·
O=C1NC(=O)C(CCc2ccncc2)(CCc2ccncc2)C(=O)N1C1CCCCC1 | – | – | – | – | · | · | ·
FC(F)(F)c1ccc2c(c1)N(CCCN1CCN(CCCl)CC1)c1ccccc1S2 | 24 | – | – | 173 | – | – | –
CN(C(=O)Oc1ccc([N+](=O)[O-])cc1)c1ccccc1 | – | – | 73[inhibitor] | – | – | – | –
O=C1NC(=O)N(C2CCCCC2)C(=O)C1C1c2ccccc2C(=O)N1Cc1ccccc1 (stereo not drawn) | – | – | 76[inhibitor] | – | – | – | –
CCc1ccc(NP(=O)(Oc2ccccc2F)Oc2ccccc2F)cc1 | – | – | 1.0[inhibitor] | -3.0[inhibitor] | – | – | –
Fc1ccc(C(OCCN2CCN(CCCc3ccccc3)CC2)c2ccc(F)cc2)cc1 | 26 | – | – | 235 | – | – | –
CNCCc1c[nH]c2ccccc12 | – | – | – | – | · | · | ·
C1=C(c2c[nH]c3ccccc23)CCNC1 | 99 | – | – | 173 | – | – | –
COc1cc(N2CCOCC2)ccc1/C=C1\C(=O)NC(=O)N(C2CCCCC2)C1=O | – | – | 130 | – | – | – | –
